# Assay results published in PubChem BioAssay.
# Values without a mark were called inactive. Some of the results follow. Activity calls are given as the source filed them.
# Assays:
# [1] = molecular target: Inward rectifier potassium channel 2 (Mus musculus) (UniProt P35561); experiment: inhibition of Kir2.1 inward rectifier potassium flux – cell-based, FluxOR thallium flux, duplicate, confirmation (AID 2032); conditions: Kir2.1-expressing cells, FluxOR thallium flux fluorescence, at 10 µM; stronger effect = lower value
# Chain of Inward rectifier potassium channel 2 (Mus musculus) (P35561 whole entry, looked up): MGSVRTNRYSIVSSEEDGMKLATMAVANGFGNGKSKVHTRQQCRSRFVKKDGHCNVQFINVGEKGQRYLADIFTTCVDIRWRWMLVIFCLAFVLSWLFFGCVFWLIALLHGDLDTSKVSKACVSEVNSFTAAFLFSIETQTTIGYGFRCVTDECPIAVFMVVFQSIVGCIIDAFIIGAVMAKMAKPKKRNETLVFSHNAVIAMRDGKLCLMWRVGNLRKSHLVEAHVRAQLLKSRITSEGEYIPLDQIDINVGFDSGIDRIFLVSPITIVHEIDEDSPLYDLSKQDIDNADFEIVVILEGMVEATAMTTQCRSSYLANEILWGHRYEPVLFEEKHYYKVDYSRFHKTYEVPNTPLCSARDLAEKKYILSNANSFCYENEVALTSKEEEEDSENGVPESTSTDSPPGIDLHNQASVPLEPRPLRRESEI
# [2] = parental HEK293 cell activity, no Kir2.1 – FluxOR thallium flux, duplicate, single concentration, counter-screen for Kir2.1 inhibitor project, confirmation (AID 2105;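 active = dye signal at least 3 control SD above or below untreated wells in both duplicates, raw fluorescence within 3, either direction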;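 for FluxOR signal as % of negative control (100 = no effect): percent is based on the flux ratio of peak minus minimum fluorescence over baseline F0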); conditions: parental HEK293 cells, FluxOR thallium flux fluorescence, at 10 µM; 0% = unstimulated blank wells
# [3] = parental CHO-K1 cell activation, no KCNQ2 – FluxOR thallium flux, duplicate, counter-screen for KCNQ2 potentiator project, confirmation (AID 2282;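 active = signal rise of at least 3 SD above the untreated control mean, in both duplicate wells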;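 note: counter screen of KCNQ2 potentiator hits so any rise reflects channel-independent effects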); conditions: parental CHO-K1 cells, FluxOR thallium flux fluorescence; at 10 µM; stronger effect = higher value; zero = vehicle mean+3SD, 100% = vehicle-minus-blank window
# [4] = molecular target: Potassium voltage-gated channel subfamily KQT member 1 (Homo sapiens) (UniProt P51787); experiment: KCNQ1 activation in stable CHO cells – cell-based, FluxOR thallium flux, selectivity assay for KCNQ2 potentiator project, confirmation (AID 2283;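 active = fluorescence ratio rise of at least 3 SD of vehicle wells above their mean, in both replicate wells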;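 note: 0% = vehicle mean plus 3 SD and 100% = vehicle minus unstimulated blank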); conditions: FluxOR thallium flux fluorescence, at 10 µM, stronger effect = higher value, beyond 3SD, as % of vehicle-control signal
# Chain of Potassium voltage-gated channel subfamily KQT member 1 (Homo sapiens) (P51787 whole entry, looked up): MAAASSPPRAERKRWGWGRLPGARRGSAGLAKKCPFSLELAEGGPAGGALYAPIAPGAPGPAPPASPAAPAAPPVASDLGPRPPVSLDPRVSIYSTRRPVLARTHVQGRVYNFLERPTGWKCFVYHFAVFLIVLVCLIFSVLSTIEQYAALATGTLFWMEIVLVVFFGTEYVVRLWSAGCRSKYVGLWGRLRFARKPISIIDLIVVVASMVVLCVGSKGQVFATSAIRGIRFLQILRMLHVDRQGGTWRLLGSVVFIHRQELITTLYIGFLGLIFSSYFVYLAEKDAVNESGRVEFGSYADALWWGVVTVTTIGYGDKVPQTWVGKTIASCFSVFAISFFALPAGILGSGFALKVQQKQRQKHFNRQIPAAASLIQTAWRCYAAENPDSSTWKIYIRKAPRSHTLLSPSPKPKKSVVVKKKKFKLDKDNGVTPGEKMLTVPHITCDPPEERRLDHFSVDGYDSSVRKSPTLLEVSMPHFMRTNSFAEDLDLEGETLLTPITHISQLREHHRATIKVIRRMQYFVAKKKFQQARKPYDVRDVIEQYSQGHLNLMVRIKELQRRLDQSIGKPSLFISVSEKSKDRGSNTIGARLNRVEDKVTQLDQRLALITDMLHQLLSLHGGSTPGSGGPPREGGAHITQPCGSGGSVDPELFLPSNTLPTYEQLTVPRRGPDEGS
# [5] = molecular target: Potassium voltage-gated channel subfamily KQT member 2 (Rattus norvegicus) (UniProt O88943); experiment: KCNQ2 potassium channel activity enhancers – cell-based, CHO, FluxOR thallium flux, duplicate, confirmation (AID 2287;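 active = fluorescence ratio rising 3 SD or more over the vehicle control mean in both replicates, plus primary screen hit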;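 note: peak minus minimum thallium fluorescence divided by baseline after K/Tl stimulus; 0% = vehicle mean plus 3 SD and 100% = vehicle minus unstimulated blank difference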); conditions: CHO-KCNQ2 cells, FluxOR thallium flux fluorescence; at 10 µM; stronger effect = higher value
# [6] = molecular target: Inward rectifier potassium channel 2 (Mus musculus) (UniProt P35561); experiment: PubChem AID 2345; conditions: HEK293 Kir2.1, FluxOR thallium flux fluorescence; at 10 µM; stronger effect = higher value;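 note: 0% = vehicle mean plus 3 SD and 100% = vehicle minus no-stimulus blank window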
# [7] = molecular target: Potassium voltage-gated channel subfamily KQT member 2 (Rattus norvegicus) (UniProt O88943); experiment: W236L mutant KCNQ2 current enhancers – cell-based, rat KCNQ2 W236L, CHO, automated patch clamp, mechanism study for KCNQ2 potentiator project (AID 2558;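 active = current increase at least 3 SD of the untreated controls above them in both duplicate recordings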); conditions: at 25 µM
# [8] = nonspecific flux increase, KCNQ1-free cells – parental CHO cells, counter-screen for KCNQ1 potentiator project (AID 493006;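 active = duplicate-averaged activation above buffer control mean plus 5 SD of those controls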;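 for activation: fluorescence ratio of max minus min over baseline after K+ and Tl+ depolarization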); conditions: parental CHO-K1 cells, FluxOR thallium flux, at 10 µM; stronger effect = higher value
# [9] = molecular target: Potassium voltage-gated channel subfamily KQT member 1 (Homo sapiens) (UniProt P51787); experiment: enhancement of KCNQ1 channel thallium flux – FluxOR thallium flux, CHO cells, duplicates, confirmation (AID 493007;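 active = potentiation averaged over duplicate wells exceeding buffer-only control mean by more than 3 SD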;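 for outcome: cells depolarized by a potassium plus thallium sulfate stimulus after compound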;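 for potentiation: 0% = buffer-only wells and 100% = R-L3 activator control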); conditions: KCNQ1 cell line, FluxOR thallium flux fluorescence, at 10 µM; stronger effect = higher value, % of reference activator effect, buffer zero
# [10] = molecular target: Potassium voltage-gated channel subfamily KQT member 2 (Rattus norvegicus) (UniProt O88943); experiment: KCNQ2 thallium flux enhancement – KCNQ2-CHO-K1 cells, selectivity assay for KCNQ1 potentiator project (AID 493009;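 active = mean duplicate potentiation above the buffer control mean plus 5 SD of buffer wells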;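 note: assay conditions were tuned for KCNQ1 rather than KCNQ2 modulators; signal is max minus min fluorescence divided by baseline after thallium stimulus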); conditions: FluxOR thallium flux fluorescence, at 10 µM; stronger effect = higher value, scaled: buffer 0, activator control 100
# [11] = molecular target: Potassium voltage-gated channel subfamily KQT member 1 (Homo sapiens) (UniProt P51787); experiment: KCNQ1 activators by electrophysiology – IonWorks patch clamp, KCNQ1-CHO cells, orthogonal assay for KCNQ1 potentiator project, confirmation (AID 493184;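 active = current rise at least 3 SD above the untreated control mean in each of two repeat wells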); conditions: automated patch clamp current, at 10 µM; stronger effect = higher value
# [12] = molecular target: Potassium voltage-gated channel subfamily KQT member 1 (Homo sapiens) (UniProt P51787); experiment: blockers of human KCNQ1 channel – cell-based, Tl flux, duplicate, confirmation (AID 588353;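 active = primary screen active, with duplicate mean exceeding buffer control mean plus 3 SD of buffer wells, cut at about 28% in these data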;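 note: 0% = buffer control ratio and 100% = XE991 inhibitor control ratio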); conditions: KCNQ1 cell line, FluxOR thallium flux fluorescence; at 10 µM; stronger effect = higher value
# [13] = nonspecific activity in CHO-K1 cells without KCNQ1 – parental CHO cells, Tl flux, counter-screen for KCNQ1 inhibitor project (AID 588366;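 active = mean of duplicate thallium-flux fluorescence ratios in parental host cells more than 5 SD below the buffer control mean, cut at about 0.38 in these data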;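 note: ratio is peak minus minimum fluorescence divided by baseline fluorescence; actives read low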); conditions: parental CHO-K1, FluxOR thallium flux fluorescence ratio; at 10 µM; stronger effect = lower value; zero means no signal rise above baseline
# [14] = molecular target: Potassium voltage-gated channel subfamily KQT member 2 (Rattus norvegicus) (UniProt O88943); experiment: block of rat KCNQ2 potassium channel – cell-based, selectivity assay for KCNQ1 inhibitor project (AID 651746;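 active = mean percent inhibition of the KCNQ2 thallium signal more than 5 SD above the buffer-only control wells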;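 for inhibition: 0% = buffer control wells and 100% = XE-991 inhibitor control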); conditions: KCNQ2 cells, FluxOR thallium flux fluorescence, at 10 µM; stronger effect = higher value
# [15] = molecular target: Potassium voltage-gated channel subfamily KQT member 1 (Homo sapiens) (UniProt P51787); experiment: block of human KCNQ1 potassium current – cell-based, automated electrophysiology, orthogonal assay, confirmation (AID 624120;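 active = KCNQ1 current drop exceeding 3 SD of negative control wells, seen in both duplicate runs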); conditions: KCNQ1-CHO cells, automated patch clamp current; at 10 µM
# [16] = molecular target: Potassium voltage-gated channel subfamily E member 1 (Homo sapiens) + Potassium voltage-gated channel subfamily KQT member 1 (Homo sapiens) (UniProt P15382+P51787); experiment: block of human IKs channel complex – CHO-K1 cells, thallium flux, FluxOR, selectivity assay for KCNQ1 inhibitor project (AID 652147;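 active = mean percent inhibition of duplicate wells above the buffer-only control mean plus 3 SD of those controls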); conditions: KCNQ1/KCNE1 cells, FluxOR thallium flux fluorescence; at 10 µM
# Chain of Potassium voltage-gated channel subfamily E member 1 (Homo sapiens) + Potassium voltage-gated channel subfamily KQT member 1 (Homo sapiens) (P51787 whole entry, looked up): as the sequence (P51787 whole entry, looked up) above
smiles,measurement,setting,value
CCn1c2ccccc2c2cc(NC(=O)CNC)ccc21,"Tl flux remaining, % of negative control (stronger effect = lower value)",[1],44% (active)
same,outcome,[2],inactive
same,activity increase over 3SD of controls,[3],-6.1%
same,activation over 3SD threshold,[4],-12.2%
same,"potentiation, less the hit threshold",[5],1.9% (active)
same,activity over 3SD threshold,[6],-90%
same,outcome,[7],inactive
same,outcome,[8],inactive
same,outcome,[9],inactive
same,outcome,[10],inactive
same,outcome,[11],inactive
Cc1cccc(NC(=S)NC(=O)c2ccc(Br)o2)c1,outcome,[1],inactive
same,FluxOR signal as % of negative control (100 = no effect),[2],170% (active)
same,activity increase over 3SD of controls,[3],-7%
same,activation over 3SD threshold,[4],-15.7%
same,"potentiation, less the hit threshold",[5],35.5% (active)
same,activity over 3SD threshold,[6],-35.5%
same,outcome,[7],inactive
same,activation,[8],204% (active)
same,potentiation,[9],72% (active)
same,potentiation,[10],272% (active)
same,outcome,[11],inactive
CC(=O)N(C1=C(Cl)C(=O)c2ccccc2C1=O)c1ccc(C(=O)O)cc1,outcome,[1],inactive
same,outcome,[2],inactive
same,inhibition,[12],158% (active)
same,fluorescence ratio (Tl flux),[13],0.205 (active)
same,inhibition,[14],124% (active)
CC(NC(=O)Nc1cccc([N+](=O)[O-])c1)c1ccc2c(c1)OCO2 (stereo not given),outcome,[1],inactive
same,outcome,[2],inactive
same,activity increase over 3SD of controls,[3],19.3% (active)
same,activation over 3SD threshold,[4],80% (active)
same,"potentiation, less the hit threshold",[5],30.7% (active)
same,activity over 3SD threshold,[6],-29.4%
same,outcome,[7],inactive
Cc1[nH]n(-c2cccc(Cl)c2)c(=O)c1/C=N/n1c(C)nc2ccccc2c1=O,outcome,[1],inactive
same,FluxOR signal as % of negative control (100 = no effect),[2],145% (active)
same,activity increase over 3SD of controls,[3],36% (active)
same,activation over 3SD threshold,[4],-26.8%
same,"potentiation, less the hit threshold",[5],1.8% (active)
same,activity over 3SD threshold,[6],-35.9%
same,outcome,[7],inactive
CCC1(C)Cc2c(sc3nnn(CC(=O)Nc4ccc(Cl)cc4)c(=O)c23)CO1 (stereo not given),outcome,[1],inactive
same,outcome,[2],inactive
same,activity increase over 3SD of controls,[3],-19.3%
same,activation over 3SD threshold,[4],4.5% (active)
same,"potentiation, less the hit threshold",[5],2.2% (active)
same,activity over 3SD threshold,[6],-36.4%
same,outcome,[7],inactive
S=C(NCc1ccc(Cl)cc1)NC12CC3CC(CC(C3)C1)C2,outcome,[1],inactive
same,outcome,[2],inactive
same,activity increase over 3SD of controls,[3],46.3% (active)
same,activation over 3SD threshold,[4],-0.2%
same,"potentiation, less the hit threshold",[5],9% (active)
same,activity over 3SD threshold,[6],-9.25%
same,outcome,[7],inactive
same,inhibition,[12],143% (active)
same,fluorescence ratio (Tl flux),[13],0.521
same,outcome,[15],active
same,outcome,[14],inactive
same,outcome,[16],inactive
